Screening data as filed in PubChem BioAssay.
This is a sample that favours compounds with a hit; in the whole collection about 7.8% have one here.
Vaccinia Venus – inhibitors of vaccinia virus (Venus reporter) | Vaccinia virus Venus reporter expression, fluorescence | Potency, µM (doses to about 36.5 µM), inactives show at the top dose activity change, negative = inhibition, usual class: inhibitors | 0.46% of 330,000 active | AID 720580; calls by dose curve; tested in A549 cells; note: potency is the fitted concentration of half-maximal effect; nearly all actives have a fitted effect of over 30% in size
HCV inh – inhibitors of hepatitis C virus infection; Huh7.5.1 HCVcc-Cre infection, luciferase reporter, 44 h; 3.4% of 340,000 active; Potency, µM (doses to about 41.8 µM), for the others: at the highest dose activity change, negative = inhibition, hits mostly inhibitors; active = well fitted inhibition curve with a large enough effect; inconclusive = small, poorly fitted or top-dose-only effect, or another doubt; inactive = no such curve, though single readings can be large or run the other way; note: potency is the fitted concentration of half-maximal effect
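Cells (1,000/well) were plated 4 h before compound, then infected with HCVcc-Cre virus (~0.5 moi). After 44 h further culture, infection was read as luciferase luminescence following a 15 min substrate incubation at room temperature.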
HCMV antiviral – blocks human cytomegalovirus replication; HFF cells, HCMV-luciferase reporter, 72 h; hits give low values; activity change, negative = inhibition, % at 57.5 µM; 4.5% of 410,000 active; AID 1259415; in the data active = activity change below about -60%; inconclusive = no clear call, values can overlap the other calls; inactive = above about -39%
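Two compound doses tested in HFFs infected with HCMV-luciferase, MOI 1 PFU/cell, 72 h at 37C. Lysate luminescence read with OneGlo; data normalized against buffer-only and 10uM Salinomycin inhibitor controls.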
LASV entry inh – blocks Lassa virus binding to or entry into cells; 1.2% of 300,000 active; Lassa virus pseudotype entry inhibition, cell reporter; Potency, µM (top dose mostly 37.9 µM), inactives show at the highest dose activity change, negative = inhibition, most hits filed as inhibitors; calls by dose curve; tested in HEK293 cells; note: potency is the fitted concentration of half-maximal effect; nearly all actives have a fitted effect of over 50% in size
Marburg entry inh – Marburg virus entry inhibition; AID 540276; Marburg virus pseudotyped entry inhibition, cell reporter; 1.8% of 300,000 active; Potency, µM (series often up to 37.8 µM), without a hit: at the highest dose activity change, negative = inhibition, usual class: inhibitors; calls by dose curve; tested in HEK293 cells; note: potency is the fitted concentration of half-maximal effect
VACV mCherry inh – inhibitors of vaccinia virus infection (mCherry reporter signal); Vaccinia virus mCherry reporter infection, fluorescence; Potency, µM (titrated, usually from 36.5 µM), without a hit: at the top dose activity change, negative = inhibition, usual class: inhibitors; AID 720579; 0.63% of 310,000 active; calls by dose curve; tested in A549 cells; note: potency is the fitted concentration of half-maximal effect; nearly all actives have a fitted effect of over 35% in size
Active calls of the source: *; i = inactive; ? = inconclusive; . = not tested or not shown; + = active, no number; [ ] = dose if it differs, or a comment. % is set by controls: 0 for no effect and ±100 for the full control effect.

SMILES	Vaccinia Venus	HCV inh	HCMV antiviral	LASV entry inh	Marburg entry inh	VACV mCherry inh
O=C(CF)NC(NC(=S)Nc1cccc([N+](=O)[O-])c1)C(Cl)(Cl)Cl (centres undefined)	.	-7.7%	-69.8*	-21.2%	-21.6%	.
Cc1c(C(=O)NC2CCCCCC2)sc2ncnc(NCC3CCCO3)c12 (centres undefined)	-8.5%	.	.	.	.	-9.7%
CN(C)/C=N/c1c(C#N)cnn1-c1ccccc1	-14.4%	-7.8%	96.9	-4.9%	-0.1%	i
COC(=O)C1=C(C(=O)OC)[C@@H]2Nc3ccccc3[C@@]23C[C@@H](C(=O)OC)N(C(=O)Nc2ccc(C(F)(F)F)cc2)C3=N1	.	.	.	.	-15.4%[14.2 µM]	.
O=C(CSc1nnc2c3ccccc3c3ccccc3c2n1)Nc1ccccc1F	-0.7%	-13.0%	-87.8*	12.1%	12.8%	i
CCCN1CCC(N2CCN(c3cccc(C(F)(F)F)c3)CC2)CC1	.	11.2µM*	-21.6	?	?	.
CC(=O)Nc1sc2c(c1-c1nc3ccccc3s1)CN(C(C)C)CC2	.	.	-97.3*	.	.	.
CCCCCc1ccc(-c2cn(CCc3c[nH]c4ccccc34)nn2)cc1	?	?	-60.8*	.	.	-11.4%
O=C(O)CCn1c(=O)c2ccccc2c2ccccc2c1=O	-9.2%	13.4%	-101.0*	0.5%	4.6%	-13.6%[1.46 µM]
CCN1CCN(C(=S)Nc2ccc3nc(N4CCN(C)CC4)cc(C)c3c2)CC1	12.6%	?	?	10µM*	?	-24.6%
CCCCCCCCCC[n+]1ccc(/C=C/c2c(C)[nH]c3ccccc23)cc1	397.9%	.	.	.	.	?
O=c1c(F)cn([C@H]2CCCO2)c(=O)n1Cc1ccccc1Cl	.	.	.	.	1.6%	.
Cc1ccc(/C=[N+](\[O-])c2ccccc2C)o1	.	11.1%	-98.0*	.	.	.
CCCCNC(=S)Nc1ccc(F)cc1	-10.9%	4.3%	-21.1	4.0%	-23.4%	-15.7%
O=C(Cc1ccc([N+](=O)[O-])cc1)NCCc1c[nH]c2ccccc12	.	.	5.0	.	.	.
Nc1cc2c(cc1Br)[nH]c(=O)c1ccccc12	?	?	-89.0*	?	?	?
O=C(O)CCn1c(=O)[nH]c2ccccc2c1=O	-6.9%	2.4%	37.6	.	.	-14.3%
O=C(Nc1ccccc1F)c1nc(SCc2ccc(F)cc2)ncc1Cl	-4.6%	.	?	20.6%[46.1 µM]	19.4%[46.1 µM]	-10.7%
CCCn1c2ccccc2c2nnc(SCC(=O)Nc3ncccn3)nc21	11.2µM*	-13.4%	13.4	-1.9%	?	.
CCCCNC(=O)CN1C(=O)c2cccnc2Sc2ccccc21	8.1%	.	32.3	2.5%[46.1 µM]	.	9.9%
Cn1c(=O)c2c(n3c4ccccc4nc13)NC(=O)CC2c1cccc(F)c1 (centres undefined)	0.2%	.	10.1	-4.4%[46.1 µM]	.	0.6%
Cc1nc(N2CCN(c3ccccn3)CC2)c2c(C)c(C(=O)Nc3c(F)cc(F)cc3Br)sc2n1	.	12.6µM*	?	.	.	.
CCCCN(C)CCNC(=O)c1cc2c(=O)n(C)c3ccccc3c2n1C	-12.4%[7.34 µM]	.	140.0	21.1%[46.1 µM]	-26.3%[46.1 µM]	-5.8%[7.34 µM]
CCn1c(=O)c(C(=O)NNC(=O)c2ccccc2F)c(O)c2ccccc21	-11.8%	?	?	?	?	?
O=C(Nc1nc2c(cc3c4c(cccc42)CC3)s1)c1ccccc1Cl	-12.2%	6.31µM*	?	?	?	-8.9%
SMILES	Vaccinia Venus	HCV inh	HCMV antiviral	LASV entry inh	Marburg entry inh	VACV mCherry inh
CCN(CCCc1ccccc1)CCCc1ccccc1	-17.2%	-12.1%[8.37 µM]	-17.8	?	5.8µM*	-6.2%
CCCCCCCCCCCCCCCC[N+](C)(C)C	?	?	-94.3*	.	.	?
CCOC(=O)Cc1ccc(NC(=O)c2cccc([N+](=O)[O-])c2)cc1	-6.9%	-8.0%	-60.3*	.	.	-2.7%
CC(=O)N1CCc2c(sc(NC(=O)C3CC3)c2-c2nc3ccccc3s2)C1	?	12.6µM*	12.2	.	-0.4%	?
CN(C)CCNC(=O)C(=O)NCC1OCCN1S(=O)(=O)c1ccc(F)cc1 (centres undefined)	-2.5%	.	13.3	.	.	i
Fc1cccc(NC(=S)NCCc2ccccc2)c1	-11.5%	-19.9%	-78.6*	?	?	-5.6%
CCN(CC)CCNCC(=O)Nc1ccc(Cl)cc1C(=O)c1ccccc1	-12.8%	-29.4%	29.6	1.9%	-21.3%	-15.9%
CCCCN(C)CCNC(=O)c1cn(C)c(=O)c2c1c1ccccc1n2C	-4.3%	-13.3%	14.9	-9.5%[46.1 µM]	11.2µM*	i
CCOc1ccc(S(=O)(=O)Nc2cc(SCC(=O)O)c(O)c3ccccc23)cc1	.	10µM*	8.9	.	.	.
Cc1ccc2c(c1)C(c1ccccc1)N(C(=O)COc1ccc(Cl)cc1Cl)CC(=O)N2 (centres undefined)	-28.3%	.	?	?	?	-24.6%
CC(=O)c1ccc(NC(=O)CCC(=O)N2CC(C)Oc3ccc(C)cc32)cc1 (centres undefined)	-9.3%	10µM*	-20.3	?	6.8%[46.1 µM]	-11.9%
COc1ccc(CCNC(=O)c2sc3nc4n(c(=O)c3c2C)CCCC4)cc1OC	-14.9%	.	-26.0	-16.9%[46.1 µM]	.	-5.5%
O=C(NCCc1ccc(F)cc1)c1cccc(NC(=O)c2ccccc2)c1	.	22.4µM*	-8.5	.	.	.
CCCN(CCC)CCNC(=O)c1cn(C)c(=O)c2c1c1ccccc1n2C	-8.8%	7.4%	45.7	11.6%[46.1 µM]	?	-20.6%
COc1cccc(-c2cnc(-c3ccncc3)nc2C2CCN(C(=O)Cc3csc(C)n3)CC2)c1	-8.7%	.	.	.	.	-12.9%
CN(C)CCNS(=O)(=O)c1ccc(N2CCN(c3ccc(F)cc3)CC2)c([N+](=O)[O-])c1	?	10µM*	-76.1*	?	18.4µM*	-27.2%
C=CCn1c2ccccc2c2nnc(SCC(=O)Nc3cc(C)on3)nc21	-27.2%	?	0.6	-17.1%	13.7%	.
Cc1cccc(CN2C(=O)N/C(=C/c3ccc(C)s3)C2=O)c1	?	?	2.4	3.16µM*	?	.
CCCCCOC(=O)c1[nH]c2c(c1C)C(=O)CC(c1ccco1)C2 (centres undefined)	?	?	.	?	0.461µM*	?
Cc1ccc(N2C(=O)c3cccc4c(N)ccc(c34)C2=O)c2cccnc12	.	13.9%	+	.	.	.
O=C1C2C3c4ccccc4C(c4ccccc43)C2C(=O)N1c1ccncc1 (centres undefined)	.	?	-64.4*	.	.	.
CCN1CCN(C(=S)Nc2ccc3nc(N4CCN(CC)CC4)cc(C)c3c2)CC1	-24.2%	12.6µM*	-39.8	?	?	-26.9%
CCOc1ccc(NC(=O)CSc2oc(-c3ccco3)nc2S(=O)(=O)c2ccccc2)cc1	-14.2%	.	5.1	-0.9%[46.1 µM]	25.8%[46.1 µM]	-9.7%
CCn1c2ccccc2c2cnc(N=CN(C)C)c(C#N)c21	-44.8%	12.6µM*	-69.5*	-8.4%	?	.
